# Test results as given in article PMC5700166.
# Substitutions are numbered along the chain they refer to.
# What was measured:
# Test in all cases: protein-binding microarray (PBM); PBM: ~300 nM protein, 6 mM HEPES pH 7.8, 80 mM KCl, 0.5 mM EDTA, 0.5 mM EGTA, 6% glycerol, 35 ng/ul poly-dIdC, 1% milk, 1 h, room temperature; Ap Aiptasia and Nv Nematostella (sea anemones) / Co Capsaspora / Aq Amphimedon (sponge) / Dm Drosophila / Hu human; RHD is the Rel homology domain; high values mean tight binding
# Settings in all cases: dsDNA, one strand shown
# GST-Ap-NF-kB RHD = target: T1, GST-Ap-NF-kB RHD (Exaiptasia pallida (Aiptasia), UniProt A0A913YAJ5 2-422)
# T1 sequence: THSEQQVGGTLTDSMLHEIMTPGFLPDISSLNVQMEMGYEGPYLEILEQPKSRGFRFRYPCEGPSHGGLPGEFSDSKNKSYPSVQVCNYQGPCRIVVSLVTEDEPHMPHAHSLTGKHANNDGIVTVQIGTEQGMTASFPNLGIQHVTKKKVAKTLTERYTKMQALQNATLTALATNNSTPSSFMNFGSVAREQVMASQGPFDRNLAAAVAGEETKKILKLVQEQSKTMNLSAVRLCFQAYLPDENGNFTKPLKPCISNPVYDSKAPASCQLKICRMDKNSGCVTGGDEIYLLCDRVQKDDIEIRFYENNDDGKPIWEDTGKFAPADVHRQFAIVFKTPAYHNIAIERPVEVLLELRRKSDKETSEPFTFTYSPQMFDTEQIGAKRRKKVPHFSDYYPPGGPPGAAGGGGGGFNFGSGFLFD
# [1] = target: T2, GST-Nv-NF-kB (Cys allele) (Nematostella vectensis, UniProt E5G601 2-411)
# T2 sequence: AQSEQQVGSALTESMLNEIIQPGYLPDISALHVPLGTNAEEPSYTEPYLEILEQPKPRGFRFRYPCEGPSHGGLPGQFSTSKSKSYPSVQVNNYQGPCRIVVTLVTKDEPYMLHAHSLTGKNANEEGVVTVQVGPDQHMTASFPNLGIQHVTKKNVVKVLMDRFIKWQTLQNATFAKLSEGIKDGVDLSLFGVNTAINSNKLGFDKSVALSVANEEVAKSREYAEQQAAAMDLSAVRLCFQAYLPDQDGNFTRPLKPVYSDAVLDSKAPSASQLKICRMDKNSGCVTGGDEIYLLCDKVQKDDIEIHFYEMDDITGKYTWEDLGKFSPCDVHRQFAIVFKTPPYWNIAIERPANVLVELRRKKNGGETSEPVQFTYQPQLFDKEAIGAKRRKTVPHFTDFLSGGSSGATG
# [2] = target: T3, GST-Nv-NF-kB (Ser allele) (Nematostella vectensis, UniProt A7UNT2 2-411)
# T3 sequence: T2 sequence with Q21R, C66S, S207N, E215Q, V217A, E225K, A268E, D399E
# GST-Co-NF-kB = target: T4, GST-Co-NF-kB (Capsaspora owczarzaki, UniProt F1ARL5 200-546)
# T4 sequence: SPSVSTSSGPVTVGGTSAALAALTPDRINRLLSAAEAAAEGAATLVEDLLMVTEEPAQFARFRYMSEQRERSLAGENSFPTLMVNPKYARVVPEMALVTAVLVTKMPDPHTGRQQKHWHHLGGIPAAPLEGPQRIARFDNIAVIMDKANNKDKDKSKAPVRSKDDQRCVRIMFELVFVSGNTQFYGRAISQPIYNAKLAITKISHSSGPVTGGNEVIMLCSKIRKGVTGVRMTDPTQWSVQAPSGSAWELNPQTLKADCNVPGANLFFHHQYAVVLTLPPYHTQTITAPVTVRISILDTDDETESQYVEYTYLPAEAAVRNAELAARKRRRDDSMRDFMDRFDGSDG
# GST-Dm-Relish = target: T5, GST-Dm-Relish (Drosophila melanogaster, UniProt Q94527 99-473)
# T5 sequence: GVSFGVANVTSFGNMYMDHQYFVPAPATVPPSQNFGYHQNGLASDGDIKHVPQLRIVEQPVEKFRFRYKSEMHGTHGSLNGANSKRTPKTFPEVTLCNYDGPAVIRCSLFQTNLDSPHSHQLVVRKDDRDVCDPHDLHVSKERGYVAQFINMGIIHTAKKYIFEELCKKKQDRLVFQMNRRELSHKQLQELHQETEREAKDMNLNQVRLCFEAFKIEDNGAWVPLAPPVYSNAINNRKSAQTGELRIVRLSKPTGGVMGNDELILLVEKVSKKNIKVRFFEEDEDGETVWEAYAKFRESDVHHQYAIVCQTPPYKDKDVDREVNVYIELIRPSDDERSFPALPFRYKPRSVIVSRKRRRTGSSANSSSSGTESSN
# GST-Aq-NF-kB = target: T6, GST-Aq-NF-kB (Amphimedon queenslandica, UniProt A9Y5G7 2-389)
# T6 sequence: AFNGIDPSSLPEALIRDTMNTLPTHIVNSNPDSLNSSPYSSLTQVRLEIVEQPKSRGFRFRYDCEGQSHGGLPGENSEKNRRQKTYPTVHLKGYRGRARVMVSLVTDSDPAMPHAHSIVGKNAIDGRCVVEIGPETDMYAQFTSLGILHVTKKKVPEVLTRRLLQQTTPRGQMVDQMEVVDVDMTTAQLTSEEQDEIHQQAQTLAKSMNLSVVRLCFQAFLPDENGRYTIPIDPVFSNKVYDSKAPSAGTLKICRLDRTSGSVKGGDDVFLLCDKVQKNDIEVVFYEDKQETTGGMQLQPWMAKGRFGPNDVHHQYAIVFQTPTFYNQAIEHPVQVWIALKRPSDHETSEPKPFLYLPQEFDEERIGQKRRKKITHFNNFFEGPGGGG
# GST-Hu-p50 = GST-Hu-p50 (Homo sapiens, UniProt P19838 7-356)
# Chain of GST-Hu-p50 (P19838 7-356): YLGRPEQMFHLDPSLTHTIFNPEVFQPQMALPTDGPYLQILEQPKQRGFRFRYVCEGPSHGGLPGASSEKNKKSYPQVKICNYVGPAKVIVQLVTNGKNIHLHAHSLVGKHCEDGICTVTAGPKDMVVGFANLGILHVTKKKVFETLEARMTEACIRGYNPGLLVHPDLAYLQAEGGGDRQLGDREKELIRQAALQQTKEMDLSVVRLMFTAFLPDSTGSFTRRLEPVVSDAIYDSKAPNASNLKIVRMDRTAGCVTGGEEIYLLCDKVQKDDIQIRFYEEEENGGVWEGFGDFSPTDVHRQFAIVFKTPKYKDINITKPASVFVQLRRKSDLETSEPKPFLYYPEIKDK
Sequence,binding signal (GST-Ap-NF-kB RHD) [z-score],binding signal [1] [z-score],binding signal [2] [z-score],binding signal (GST-Co-NF-kB) [z-score],binding signal (GST-Dm-Relish) [z-score],binding signal (GST-Aq-NF-kB) [z-score],binding signal (GST-Hu-p50) [z-score]
CCGATTAACATCAGGAATTCCCCTGATGTTAATCGGGTCTTGATTCGCTTGACGCTGCTG,11.7,12.5,11.7,7.64,9.99,11.5,7.74
CCGATTAACATCAACGATTCCCCTGATGTTAATCGGGTCTTGATTCGCTTGACGCTGCTG,5.94,6.55,8.86,6.02,3.74,4.38,5.62
CCGATTAACATCACGAATTTCCCTGATGTTAATCGGGTCTTGATTCGCTTGACGCTGCTG,4.28,5.72,6.67,4.33,2.13,5.22,4.46
CCGATTAACATCAGGGGATAACCTGATGTTAATCGGGTCTTGATTCGCTTGACGCTGCTG,6.14,6.28,6.92,3.7,7.51,7.32,4.93
CCGATTAACATCACACATTCCCCTGATGTTAATCGGGTCTTGATTCGCTTGACGCTGCTG,6.52,7.88,8.75,5.83,2.91,5.41,5.28
CCGATTAACATCAAAATTTTCCCTGATGTTAATCGGGTCTTGATTCGCTTGACGCTGCTG,5.5,8.54,10.1,6.32,5.19,7.04,5.99
CCGATTAACATCACGGGATCCCCTGATGTTAATCGGGTCTTGATTCGCTTGACGCTGCTG,7.35,4.81,6.31,3.23,9.23,5.41,4.53
CCGATTAACATCAAATATCCCCTTGATGTTAATCGGGTCTTGATTCGCTTGACGCTGCTG,8.05,8.3,9.01,3.88,6.97,6.2,6.19
CCGATTAACATCAAAAATCCCAGTGATGTTAATCGGGTCTTGATTCGCTTGACGCTGCTG,3.43,3.35,2.65,2.44,7.35,3.8,3.5
CCGATTAACATCAGAGTTCCCCCTGATGTTAATCGGGTCTTGATTCGCTTGACGCTGCTG,7.64,7.87,8.12,8.96,7,6.05,6.39
CCGATTAACATCAAGGAAATCCCTGATGTTAATCGGGTCTTGATTCGCTTGACGCTGCTG,4.83,4.91,2.74,1.77,7.71,5.91,3.79
CCGATTAACATCAGGGGCGTTTATGATGTTAATCGGGTCTTGATTCGCTTGACGCTGCTG,3.36,3.44,3.2,1.35,2.1,3.54,3.71
CCGATTAACATCAGCAATTCCCCTGATGTTAATCGGGTCTTGATTCGCTTGACGCTGCTG,7.03,7.8,9.25,5.7,3.8,5.36,6.4
CCGATTAACATCATGAATTCCCATGATGTTAATCGGGTCTTGATTCGCTTGACGCTGCTG,1.57,3.03,3.14,2.17,3.29,2.61,2.73
CCGATTAACATCAGAAAAGCCCCTGATGTTAATCGGGTCTTGATTCGCTTGACGCTGCTG,7.38,9.78,7.32,1.37,8.04,7.96,6.71
CCGATTAACATCACGGGGGAAAATGATGTTAATCGGGTCTTGATTCGCTTGACGCTGCTG,6.86,6.21,9.47,11.7,4.45,5.8,6.51
CCGATTAACATCAGGAAACCCCATGATGTTAATCGGGTCTTGATTCGCTTGACGCTGCTG,5.38,4.14,2.64,1.76,8.23,4.84,4.69
CCGATTAACATCAATAATCCCCCTGATGTTAATCGGGTCTTGATTCGCTTGACGCTGCTG,8.84,8.72,9.49,6.87,8.23,7.52,7.52
CCGATTAACATCAATCCTCCCCCTGATGTTAATCGGGTCTTGATTCGCTTGACGCTGCTG,5.52,4.44,5.85,8.24,2.9,4.98,4.83
